Assay results published in the supplement of paper PMC10981050.
Where “and” joins values, the source holds several entries; their conditions need not be identical. Identical values can stand only once. Counter-ions that a name gives are not always drawn.

Assays:
Assay in all cases: cell viability relative to vehicle control; higher = less cytotoxic
Settings in all cases: 10 µM
K562 = tested on: K562
Method in brief: (§1)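 CRISPR-edited SRSF2 P95 mutant and isogenic wild-type clones of four leukaemia lines were screened against Selleck bioactive, kinase and epigenetic probe libraries, with identity-inconsistent compounds removed. Compounds were acoustically dispensed into 384-well plates at a single 10 µM dose, with 2000 cells in 50 µL medium per well. After 48 h, supernatant was removed and CellTiter-Glo luminescence was read. Viability was expressed as percent of the on-plate DMSO vehicle control, analysed in Genedata Screener.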

MARIMO = tested on: MARIMO
Method in brief: as §1

MOLM14 = tested on: MOLM14
Method in brief: as §1

OCI-AML2 = tested on: OCI-AML2
Method in brief: as §1

| Compound | cell viability (K562; SRSF2 genotype: SRSF2 P95H/wt) | cell viability (K562; SRSF2 genotype: SRSF2 wt/wt) | cell viability (MARIMO; SRSF2 genotype: SRSF2 P95H/wt) | cell viability (MARIMO; SRSF2 genotype: SRSF2 wt/wt) | cell viability (MOLM14; SRSF2 genotype: SRSF2 P95H/wt) | cell viability (MOLM14; SRSF2 genotype: SRSF2 wt/wt) | cell viability (OCI-AML2; SRSF2 genotype: P95H/wt) | cell viability (OCI-AML2; SRSF2 genotype: wt/wt) |
| --- | --- | --- | --- | --- | --- | --- | --- | --- |
| CC1C(=O)OC2C(O)C34C5CC(C(C)(C)C)C36C(OC(=O)C6O)OC4(C(=O)O5)C12O (stereo not drawn) [Ginkgolide B] | 110% | 114% | 111% | 109% | 107% | 109% | 113% | 105% |
| CC(C)(C#N)c1ccc(N2C(=O)OCc3cnc4ccc(-c5cnc6ccccc6c5)cc4c32)cc1 | 78.7% and 82.1% | 85.8% | 83% | 92.5% | 66% | 80.2% | 74.5% | 75.7% |
| CCCCCCCCCCCCCC(=S)NCCCC[C@H](NC(=O)OCc1ccccc1)C(=O)Nc1ccccc1 [Thiomyristoyl] | 82.1% and 77.7% | 81.9% | 81.4% | 97.3% | 82% | 83.8% | 90.2% | 86.3% |
| Cc1ccc(OCC(O)C(C)NC(C)C)c2c1CCC2 (stereo not drawn) | 93.5% and 95.7% | 92.1% | 104% | 100% | 93.1% | 100% | 92.2% | 99% |
| C=C1C[C@@]23CC[C@H]4[C@@](C)(CCC[C@@]4(C)C(=O)O)[C@@H]2CC[C@]1(O[C@@H]1O[C@@H](CO)[C@@H](O)[C@H](O)[C@@H]1O[C@@H]1O[C@@H](CO)[C@@H](O)[C@H](O)[C@@H]1O)C3 [Steviolbioside] | 111% and 108% | 107% | 114% | 99.5% | 118% | 110% | 104% | 103% |
| O[C@H]1[C@H]2c3cc4c(cc3CN3CCC(=C[C@@H]1O)[C@H]23)OCO4 [Lycorine hydrochloride] | 18.7% and 26.8% | 28.4% | 22.9% | 21% | 20.3% | 7.64% | 0.76% | 2.07% |
| CC(O)C(O)c1cnc2nc(N)[nH]c(=O)c2n1 (stereo not drawn) [6-Biopterin] | 98.5% and 106% | 108% | 104% | 107% | 109% | 106% | 104% | 104% |
| CC(=O)[C@@]1(O)CC[C@H]2[C@@H]3C[C@H](C)C4=CC(=O)CC[C@]4(C)[C@H]3CC[C@@]21C [Medroxyprogesterone] | 97.3% and 90.1% | 91.8% | 74% | 92.8% | 103% | 100% | 103% | 104% |
| CCCCC(=O)N(Cc1ccc(-c2ccccc2-c2nnn[nH]2)cc1)[C@H](C(=O)O)C(C)C [Valsartan (Diovan)] | 102% and 98.1% | 105% | 102% | 112% | 104% | 106% | 101% | 112% |
| Cc1ccc(S(=O)(=O)C=CC#N)cc1 | 1.6% and 0.48% | 0.6% | 0.37% | 0.39% | 0.28% | 0.27% | 0.28% | 0.35% |
| COC(=O)C1=CO[C@@H](O[C@@H]2O[C@H](CO)[C@@H](O)[C@H](O)[C@H]2O)[C@H]2[C@@H]1C(=O)C[C@@H]2C [Verbenalin] | 104% and 98.5% | 104% | 99.9% | 100% | 110% | 103% | 98.4% | 100% |
| COc1ccc(CC(=O)O)cc1OC [Homoveratrumic acid] | 92% and 79.3% | 85.9% | 89.2% | 98.9% | 89.3% | 92.8% | 88.2% | 99% |
| O=C1Nc2ccc(CN3C(=O)CSC3=O)cc2/C1=C/c1cc(CN2CCOCC2)c[nH]1 | 98.7% and 100% | 103% | 97.1% | 100% | 92% | 100% | 97.6% | 91% |
| COc1cccc2c1C(=O)c1c(O)c3c(c(O)c1C2=O)CC(O)(C(=O)CO)CC3OC1CC(N)C(O)C(C)O1 (stereo not drawn) [Doxorubicin (Adriamycin) HCl] | 4.96% and 11.8% | 6.38% | 5.57% | 2.71% | 1% | 0.45% | 2.05% | 12.5% |
| Nc1ccc(S(=O)(=O)Nc2nccs2)cc1 [Sulfathiazole] | 104% and 98.6% | 95.4% | 95.8% | 107% | 103% | 102% | 96% | 105% |
| CC12CC3CC(C)(C1)CC(N)(C3)C2 [Memantine hydrochloride (Namenda)] | 101% and 93.1% | 93.6% | 88.7% | 98.8% | 89.7% | 101% | 90.3% | 103% |
| Cc1[nH]c(/C=C2\C(=O)Nc3ccc(F)cc32)c(C)c1C(=O)NCCN1CCCC1 [Toceranib phosphate] | 97.4% and 103% | 94.5% | 64% | 53.4% | 5.66% | 7.09% | 11.6% | 19.6% |
| CCCCC(=O)O[C@]1(C(=O)CO)[C@@H](C)C[C@H]2[C@@H]3CCC4=CC(=O)C=C[C@]4(C)[C@@]3(F)[C@@H](O)C[C@@]21C [Betamethasone valerate (Betnovate)] | 94.9% and 101% | 94.8% | 96.9% | 110% | 90.8% | 93.7% | 94.5% | 116% |

| Compound | cell viability (K562; SRSF2 genotype: SRSF2 P95H/wt) | cell viability (K562; SRSF2 genotype: SRSF2 wt/wt) | cell viability (MARIMO; SRSF2 genotype: SRSF2 P95H/wt) | cell viability (MARIMO; SRSF2 genotype: SRSF2 wt/wt) | cell viability (MOLM14; SRSF2 genotype: SRSF2 P95H/wt) | cell viability (MOLM14; SRSF2 genotype: SRSF2 wt/wt) | cell viability (OCI-AML2; SRSF2 genotype: P95H/wt) | cell viability (OCI-AML2; SRSF2 genotype: wt/wt) |
| --- | --- | --- | --- | --- | --- | --- | --- | --- |
| CCOC(=O)c1cc(O)c(O)c(O)c1 [Ethyl gallate] | 98.4% and 88.5% | 87.8% | 72.1% | 88.3% | 78.5% | 87.2% | 80.6% | 86.8% |
| COc1cc2c(cc1OC)[C@H]1C[C@@H](OC(=O)[C@@H](N)C(C)C)[C@H](CC(C)C)CN1CC2 [Valbenazine tosylate] | 93.2% and 97.7% | 101% | 108% | 93.9% | 103% | 106% | 97.2% | 96.9% |
| CC(C)c1cc(C(=O)N2Cc3ccc(CN4CCN(C)CC4)cc3C2)c(O)cc1O | 21.1% and 29.8% | 24% | 28% | 26.9% | 3.31% | 4.31% | 18.1% | 22.8% |
| COc1ccccc1N1CCN(CCN(C(=O)C2CCCCC2)c2ccccn2)CC1 | 76.7% and 78.4% | 77.3% | 67.8% | 73% | 75.4% | 77.3% | 74.9% | 66.3% |
| Fc1ccc(C(c2ccc(F)cc2)N2CCN(C/C=C/c3ccccc3)CC2)cc1 [Flunarizine 2HCl] | 67.8% and 82.2% | 72.8% | 50.4% | 37.9% | 46.8% | 60.7% | 28.7% | 26.7% |
| CN1C(C(=O)Nc2ccccn2)=C(O)c2sccc2S1(=O)=O [Tenoxicam(Mobiflex)] | 105% and 103% | 102% | 107% | 112% | 98.4% | 106% | 95.5% | 105% |
| CCOc1nc2cccc(C(=O)O)c2n1Cc1ccc(-c2ccccc2-c2nnn[nH]2)cc1 [Candesartan (Atacand)] | 91% and 88.3% | 89.3% | 91.7% | 100% | 94.7% | 93.5% | 83.1% | 87.3% |
| COc1ccc2[nH]c([S+]([O-])Cc3ncc(C)c(OC)c3C)nc2c1 (stereo not drawn) [Omeprazole (Prilosec)] | 97.3% and 91.5% | 95.6% | 92.8% | 98.5% | 94.9% | 95.8% | 98% | 100% |
| COc1c/c(=C2\C=c3ccccc3=N2)[nH]/c1=C\c1[nH]c(C)cc1C [Obatoclax mesylate (GX15-070)] | 2.96% and 5.97% | 9.27% | 23.4% | 23.6% | 6.74% | 7.58% | 2.7% | 13.3% |
| CC1(N)CCN(c2cnc(-c3cccc(Cl)c3Cl)c(N)n2)CC1 [SHP099 hydrochloride] | 64.7% and 71.4% | 71.9% | 96% | 106% | 29.6% | 22.8% | 25.4% | 38.7% |
| COc1ccc(C2=NC(c3ccc(Cl)cc3)C(c3ccc(Cl)cc3)N2C(=O)N2CCNC(=O)C2)c(OC(C)C)c1 (stereo not drawn) [Nutlin-3b] | 90.3% and 93.2% | 89.3% | 87.5% | 97.1% | 77.2% | 86.7% | 84.5% | 89.8% |
| CCCCC[C@H](O)/C=C/[C@H]1[C@H](O)CC(=O)[C@@H]1C/C=C\CCCC(=O)O [Dinoprostone] | 99% | 99.1% | 91.4% | 79.3% | 59.1% | 62% | 74.5% | 67.5% |
| C1CNCCNCCNCCN1 [Cyclen] | 100% and 102% | 106% | 107% | 111% | 103% | 103% | 105% | 102% |
| CC(=O)c1ccc(O)c(C(=O)O)c1 [5-Acetylsalicylic acid] | 110% and 106% | 98% | 106% | 112% | 101% | 107% | 102% | 105% |
| O=c1cc(-c2ccccc2)oc2c1ccc1ccccc12 [alpha-Naphthoflavone] | 94.2% and 87.3% | 95.9% | 90.5% | 96.5% | 117% | 109% | 86.5% | 99.7% |
| O=c1ccn(C2OC(CO)C(O)C2O)c(=O)[nH]1 (stereo not drawn) | 90.3% and 93.8% | 99.6% | 99.2% | 97.5% | 100% | 100% | 100% | 95.4% |
| CNS(=O)(=O)Nc1nccc(Cc2c(C)c3ccc(Oc4ncccn4)cc3oc2=O)c1F | 59.5% and 66.4% | 72.2% | 36% | 36.9% | 44.7% | 30.6% | 37.6% | 40.4% |
| Nc1nc(-c2nn(Cc3ccccc3F)c3ncccc23)ncc1C1CC1 | 110% and 114% | 95.3% | 103% | 101% | 104% | 104% | 83.9% | 86.4% |
